This excerpt belongs to a sample that is enriched for hits.
AmpC no deterg = blocks E. coli AmpC beta-lactamase in detergent-free assay; hit rate 0.52% among 330,000; Potency, µM (titrated, usually from 57.1 µM), actives largely listed as inhibitors; AID 485341; P00811; AmpC nitrocefin hydrolysis, absorbance 480 nm, 0.0001% Triton; also: nearly all actives have a fitted effect of over 20% in size
Target sequence (P00811 whole entry, looked up): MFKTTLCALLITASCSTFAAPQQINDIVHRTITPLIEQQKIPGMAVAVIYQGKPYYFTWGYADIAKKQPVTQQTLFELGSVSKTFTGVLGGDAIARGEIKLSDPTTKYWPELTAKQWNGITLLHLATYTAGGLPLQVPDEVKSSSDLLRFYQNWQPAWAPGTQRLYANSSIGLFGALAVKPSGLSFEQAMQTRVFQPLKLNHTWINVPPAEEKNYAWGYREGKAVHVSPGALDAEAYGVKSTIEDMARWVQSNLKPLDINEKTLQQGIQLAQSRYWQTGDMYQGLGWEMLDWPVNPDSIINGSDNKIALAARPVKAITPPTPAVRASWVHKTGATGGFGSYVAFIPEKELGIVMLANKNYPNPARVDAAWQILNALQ
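AmpC (5.3 nM in the dispensed reagent) in 20 mM phosphate pH 7.0 with 0.01% (detergent screen) or 0.0001% Triton X-100 was preincubated with compounds for 15 min at room temperature. Nitrocefin was then added from an 800 uM solution, and hydrolysis was followed at 480 nm.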
CHX counter = counter-screen hit for Shiga toxin inhibitors, cycloheximide | hit rate 12% among 300,000 | cell reporter, cycloheximide protein synthesis inhibition counterscreen | max response, %; in the data active = max response mostly above about 13%, no sharp cut-off; inactive = mostly below about 14%; also: read at 38.3 µM for the half of the compounds with a filed dose
AmpC detergent = AmpC beta-lactamase inhibition with detergent present; hit rate 0.041% among 370,000; AmpC hydrolysis of nitrocefin, absorbance 480 nm, 0.01% Triton; P00811; Potency, µM (series often up to 114 µM), hits mostly inhibitors; also: nearly all actives have a fitted effect of over 25% in size
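AmpC (5.3 nM in the dispensed reagent) in 20 mM phosphate pH 7.0 with 0.01% (detergent screen) or 0.0001% Triton X-100 was preincubated with compounds for 15 min at room temperature. Nitrocefin was then added from an 800 uM solution, and hydrolysis was followed at 480 nm.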
AMA1-RON2 inh = AMA1-RON2 (P. falciparum) interaction inhibition. Potency, µM (titrated, usually from 58.2 µM), most hits filed as inhibitors. hit rate 0.2% among 360,000. AID 720542. AlphaScreen AMA1-biotinylated RON2 peptide binding; also: nearly all actives have a fitted effect of over 45% in size
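AMA1 (3D7) with his tag at 25 nM final met compounds first, then biotinylated RON2 peptide at 25 nM; detection used donor plus acceptor beads, 10 µg/mL apiece, read by AlphaScreen after 30 min at room temperature.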
Shiga toxin inh = blocks Shiga toxin action in Vero cells | hit rate 9.2% among 290,000 | Vero cells, Shiga toxin protein synthesis inhibition reporter | inhibition, % at 38.7 µM | AID 2315; in the data active = inhibition mostly above about 28%, no sharp cut-off; inactive = mostly below about 43%
SARS PLP yeast = inhibitors of SARS-CoV papain-like protease in yeast | S. cerevisiae expressing SARS-CoV PLpro, growth rescue | Potency, µM (titrated, usually from 32.9 µM), usual class: activators | hit rate 0.19% among 330,000; calls by dose curve; also: nearly all actives have a fitted effect of over 55% in size
Of the large screens only hits and unclear results are named; the others gave an inactive call. Unless noted, calls follow the shape of the dose curve; as a rule, active = well fitted curve in the direction sought with a large enough effect; inconclusive = small, poorly fitted or top-dose-only effect, or another doubt; inactive = no such curve, though single readings can be large; an effect the other way counts as inactive or inconclusive.

COc1ccc(NC(=S)Nc2ccccn2)cc1	CHX counter 46.5, Shiga toxin inh 134.8
O=C(Nc1ccnn1C1CCN(C(=O)c2cnsn2)CC1)c1cccc(F)c1	CHX counter 18.4, AmpC detergent inconclusive
COC(=O)c1ccc(OS(=O)(=O)c2ccc(NC(C)=O)cc2)cc1	none
Cc1ccc2sc(-c3ccc(NC(=O)CCN4C(=O)c5ccccc5C4=O)cc3)nc2c1	CHX counter 50, Shiga toxin inh 85 (no result: AMA1-RON2 inh)
Nc1cccc(-c2ccc(CO)o2)c1	CHX counter 31, Shiga toxin inh 68
O=C(Nc1ncccc1O)c1ccc2ccccc2c1	none
O=C(Nc1ccncc1)c1ccc(Cl)c(S(=O)(=O)N2CCCCC2)c1	none (no result: CHX counter, Shiga toxin inh)
CCOc1ccc(N2Cc3ccccc3C2)cc1	CHX counter 39, AmpC detergent inconclusive
COc1ccc(C(=O)N2CCCC(CNC(=O)c3ccccc3Cl)C2)o1 (stereo not drawn)	CHX counter 18
CCOc1cccc(/C=N/NS(=O)(=O)c2ccc(C)c([N+](=O)[O-])c2)c1O	none
COc1ccc(-n2c(=O)c3c4c(sc3n(Cc3ccccc3)c2=O)CN(C(C)=O)CC4)cc1OC	none (no result: AmpC no deterg, CHX counter, AMA1-RON2 inh, Shiga toxin inh, SARS PLP yeast)
c1ccc2c(c1)oc1c(N3CCOCC3)ncnc12	CHX counter 9.8
Cc1cs/c(=N\N=C\c2ccccc2)n1Cc1ccco1	CHX counter 22.6, AMA1-RON2 inh inconclusive
CC(C)C/C(=N/O)c1c[nH]c2ccccc12	SARS PLP yeast inconclusive
CCOc1ccc(S(=O)(=O)N2CCCCC2)cc1NC(=O)C1=COCCO1	none (no result: CHX counter, Shiga toxin inh)
Clc1ccc(-c2noc(CCCc3ccccc3)n2)cc1	AmpC detergent inconclusive
Cc1ccc(CCNC(=O)C23C[C@H]4C[C@@H](C2)CC(n2nnc(C)n2)(C4)C3)cc1	CHX counter 41
O=C(O)c1cc(N2CCCCC2)nc2ccccc12	none (no result: AmpC no deterg, CHX counter, AmpC detergent, Shiga toxin inh, SARS PLP yeast)
O=C(CSCc1cnn(-c2ccccc2)c1-n1cccc1)N1CCN(Cc2ccccc2)CC1	AmpC detergent inconclusive
COC(=O)C(Cc1ccccc1)NC(=O)COc1ccc(C(C)(C)C)cc1 (stereo not drawn)	AmpC detergent inconclusive
CN1CCN(c2ccc(C=O)cc2)CC1	none
C/C(=N/OC(=O)C1CC12CCC2)c1ccc(Br)cc1 (stereo not drawn)	CHX counter 68.1, Shiga toxin inh 155.8
O=C(N/N=C/c1ccoc1)c1ccccc1F	CHX counter 75, Shiga toxin inh 90
CC(C)(C)C(=O)Cn1c(=O)n(CC2CCCO2)c(=O)c2ccccc21 (stereo not drawn)	none
c1csc(CSc2nnc3sc4ccccc4n23)c1	CHX counter 32, Shiga toxin inh 106
O=C1CCN(CCc2ccccc2)CCN1[C@H](COc1ccccc1)Cc1ccccc1	none
COc1cc2c(cc1NC(=O)COC(=O)[C@@H](NS(=O)(=O)c1ccccc1)C(C)C)oc1ccccc12	CHX counter 11.3, Shiga toxin inh 55.6
C=CCOc1ccc(/C(O)=C2\C(=O)C(=O)N(CCCOC)C2c2ccncc2)cc1 (stereo not drawn)	none
CCN(CC(=O)Nc1c(F)cccc1F)C(=O)C1CC(=O)N(c2ccc3c(c2)OCCO3)C1 (stereo not drawn)	none (no result: CHX counter, Shiga toxin inh)
O=C(O)CCCC(=O)N1CCC(C(O)(c2ccccc2)c2ccccc2)CC1	none
CC(CCc1ccccc1)NC(=O)c1ccc(NC(=O)c2ccccc2)cc1 (stereo not drawn)	none
O=C(C1CC1)N1CCc2cc(S(=O)(=O)N3CCOCC3)ccc21	none
CC1CC1C(=O)OCC(=O)Nc1cccc([N+](=O)[O-])c1 (stereo not drawn)	CHX counter 32.1, Shiga toxin inh 65.0
O=C(O)c1cccc(COc2ccccc2Cl)c1	CHX counter 13.6, Shiga toxin inh 18.8
COc1cccc(CNC(=O)Nc2cccs2)c1	CHX counter 32.9, AmpC detergent inconclusive, Shiga toxin inh 64.0
Cc1cc(C)nc(Sc2ncnc3c2oc2ccccc23)n1	Shiga toxin inh 50.3
N#C/C(=C/c1ccccc1[N+](=O)[O-])c1nnc2n1CCCCC2	none
O=C(CCCOc1ccc(Cl)cc1)N1CCCCCC1	CHX counter 39, Shiga toxin inh 77
Cc1ccc(NC(=O)C(=O)NCCCN2CCCC2=O)cc1	none (no result: CHX counter, Shiga toxin inh)
COc1ccc(NC(=O)CSc2nc3ccccc3n2-c2ccccc2)c([N+](=O)[O-])c1	AmpC detergent inconclusive
O=[N+]([O-])c1ccc(COc2cccc(CNc3ccc(F)cc3)c2)cc1	CHX counter 34.5, Shiga toxin inh 37.2
O=C(C1CCN(S(=O)(=O)c2cccs2)CC1)N1CCCCC1	CHX counter 35, Shiga toxin inh 37
Cc1ccc(C(=O)OCC(=O)N2CCOCC2)cc1	CHX counter 27.5, Shiga toxin inh 50.4
CN(C)C(=O)c1noc2cc([N+](=O)[O-])ccc12	AmpC no deterg inconclusive
O=C(Cn1ccc([N+](=O)[O-])n1)N1CCCCCC1	none
c1csc(CSc2nc3ccccc3s2)c1	CHX counter 34, Shiga toxin inh 136
COc1ccc(-c2csc(N3CCSCC3)n2)cc1	CHX counter 56, Shiga toxin inh 95
FC(F)(F)c1ccccc1NC(=S)Nc1ccccc1	none
CCOc1ccc(NC(=S)N(CC)Cc2ccccc2)cc1	CHX counter 32 (no result: AMA1-RON2 inh)
O=C(NCc1ccc2c(c1)OCO2)C1CCN(S(=O)(=O)c2cccs2)CC1	none
CN(CC(=O)Nc1ccccc1Br)C(=O)c1ccc2c(=O)n3c(nc2c1)CCC3	AmpC detergent inconclusive (no result: CHX counter, Shiga toxin inh)
CCOc1cc(C2C3=C(CCCC3=O)Nc3ccc4ncccc4c32)ccc1O (stereo not drawn)	none
CC(=O)O/N=C(\N)c1ccc(-c2csnn2)cc1	CHX counter 34, Shiga toxin inh 65
O=C(NCCc1cccc(Cl)c1)c1ccc2c(c1)OCO2	CHX counter 32, Shiga toxin inh 56
CCCOC1CCCN(C(=O)c2ccc(OC3CCN(C(=O)CCOC)CC3)cc2)C1 (stereo not drawn)	CHX counter 16
CC(=O)CN1Cc2ccccc2/C1=N\C(=O)Nc1ccccc1	CHX counter 16

Source: PubChem (National Center for Advancing Translational Sciences (NCATS))
